MARV entry inh: Marburg virus entry inhibition; Marburg virus pseudotyped entry inhibition, cell reporter; Potency, µM (highest dose often 37.8 µM), actives largely listed as inhibitors; actives 1.8% (n = 300,000); AID 540276; calls by dose curve; tested in HEK293 cells
LASV entry inh: Lassa virus entry inhibition; Lassa virus pseudotype entry inhibition, cell reporter; Potency, µM (doses to about 37.9 µM), hits mostly inhibitors; actives 1.2% (n = 300,000); AID 540256; calls by dose curve; tested in HEK293 cells; note: nearly all actives have a fitted effect of over 50% in size
Sm TGR block: S. mansoni TGR enzyme inhibition; AID 485364; Potency, µM (doses to about 114 µM), actives largely listed as inhibitors; actives 3% (n = 360,000); purified TGR, DTNB reduction, TNB absorbance 405 nm; note: nearly all actives have a fitted effect of over 60% in size
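Kinetic colorimetric format: TGR-catalysed, NADPH-driven DTNB reduction monitored via TNB absorbance. Enzyme dispensed at 20 nM; compound exposure 15 min at room temperature before reaction start.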
HCV inhibitor: inhibitors of hepatitis C virus infection. Huh7.5.1 HCVcc-Cre infection, luciferase reporter, 44 h. Potency, µM (titrated, usually from 41.8 µM), hits mostly inhibitors. actives 3.4% (n = 340,000). AID 651820
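Cells (1,000/well) were plated 4 h before compound, then infected with HCVcc-Cre virus (~0.5 moi). After 44 h further culture, infection was read as luciferase luminescence following a 15 min substrate incubation at room temperature.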
FMDV antiviral: antivirals against foot and mouth disease virus. AID 1159524. Potency, µM (highest dose often 57.9 µM), most hits filed as inhibitors. actives 1.2% (n = 410,000). FMDV antiviral cell-based qHTS; calls by dose curve; tested in HEK293T cells; note: read-out not given here; nearly all actives have a fitted effect of over 45% in size
RE007 growth inh: less growth of the S. pombe RE007 Vpr strain; actives 0.21% (n = 360,000); Potency, µM (doses to about 92.2 µM), actives largely listed as inhibitors; S. pombe RE007 Vpr strain, BacTiter-Glo ATP luminescence, 24 h; active = well fitted falling curve with a large enough effect; inconclusive = small, poorly fitted or top-dose-only effect; inactive = no such curve, though single readings can be large or run the other way; note: nearly all actives have a fitted effect of over 50% in size
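Fission yeast RE007 carrying one integrated HIV-1 vpr copy, seeded at OD 0.01 in PMG+AL medium with 23 nL pinned compound. Grown 24 h at 30 degrees; viability read by BacTiter-Glo luminescence after 5 min.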
Each line names hits and unclear results; the compound was inactive in the other large screens. Hits are enriched below; roughly 7.2% of the tested compounds scored in any of these assays. Unless noted, calls come from the whole dose curve; as a rule, active = well fitted curve in the direction sought with a large enough effect; inconclusive = small, poorly fitted or top-dose-only effect, or another doubt; inactive = no such curve, though single readings can be large; an effect the other way counts as inactive or inconclusive.

Cc1oc(-c2ccc3c(c2)OCCO3)cc1C(=O)O	MARV entry inh inconclusive, LASV entry inh 1.12µM, Sm TGR block inconclusive, FMDV antiviral 2.24µM, RE007 growth inh inconclusive
CN(C)c1ccc(CNC(=O)CCn2c(=O)c3cccn3c3ccc(F)cc32)cc1	none (no result: MARV entry inh, HCV inhibitor, RE007 growth inh)
CCn1c2ccccc2c2cc(C3C(C#N)=C(N)Oc4n[nH]c(COC)c43)ccc21 (configuration not stated)	MARV entry inh 5.2µM, LASV entry inh inconclusive, HCV inhibitor inconclusive, FMDV antiviral inconclusive
CCn1c(C)cc(C(=O)COC(=O)c2ccccc2[N+](=O)[O-])c1C	MARV entry inh inconclusive, LASV entry inh 0.316µM, FMDV antiviral 5.62µM, RE007 growth inh inconclusive (no result: Sm TGR block)
COc1cc(-c2cc(C)c3cccc(OC)c3n2)cc2c1OCCN(C(=O)CCn1ccc(C)n1)C2	none (no result: MARV entry inh, LASV entry inh, Sm TGR block, HCV inhibitor, RE007 growth inh)
Cc1cc(Cl)c(OCCOCCN2CCN(C)CC2)c(Br)c1	MARV entry inh inconclusive, HCV inhibitor inconclusive
O=C1CN(C(=O)Cc2ccccc2)C(c2ccc(F)cc2)c2cc(Br)ccc2N1 (configuration not stated)	MARV entry inh 10µM, LASV entry inh inconclusive (no result: HCV inhibitor, RE007 growth inh)
CCCCC1CCC(C(=O)N2CC(=O)Nc3ccc(F)cc3C2c2ccc(F)cc2)CC1 (configuration not stated)	LASV entry inh inconclusive (no result: HCV inhibitor, RE007 growth inh)
Cc1cccc(C)c1NC(=O)COC(=O)c1ccc2[nH]c3c(c2c1)CCCC3	none (no result: MARV entry inh, LASV entry inh, Sm TGR block)
CCn1c(-c2ccccc2Cl)nn(CC(=O)NCCc2ccccc2)c1=S	none
COc1ccc(-c2cccc(CCC(=O)N3CCN(c4cc(C)ccc4C)CC3)c2)cc1	HCV inhibitor inconclusive, FMDV antiviral inconclusive (no result: MARV entry inh, LASV entry inh, Sm TGR block)
Cc1cc(Cl)ccc1OCC(=O)N1CCC(c2nc3ccccc3s2)CC1	FMDV antiviral inconclusive (no result: HCV inhibitor, RE007 growth inh)
O=C(Nc1ccccc1)c1cccc2c(=O)c3c([nH]c12)CCCC3	none (no result: HCV inhibitor, RE007 growth inh)
CCN(CC)CCCOC(=O)C(OC(C)C)(c1ccccc1)c1ccccc1	MARV entry inh 12µM, LASV entry inh 16µM, HCV inhibitor 7.1µM, FMDV antiviral inconclusive
O=c1cc(CN2CCCCCCC2)c2ccccc2o1	none (no result: MARV entry inh, Sm TGR block, HCV inhibitor)
O=CC1=C(c2ccccc2)Oc2ccccc2O1	MARV entry inh 7.9µM, LASV entry inh inconclusive, FMDV antiviral inconclusive, RE007 growth inh inconclusive
COc1ccc(CCNC(=O)c2ccc(CNS(=O)(=O)c3cc(C)ccc3C)cc2)cc1OC	MARV entry inh 10µM, LASV entry inh inconclusive, HCV inhibitor inconclusive, FMDV antiviral 20µM
CN(CCc1ccccc1)C(=O)c1ccc(NC(=O)Cc2cccc(NC(=O)C3CCN(C(=O)CCc4ccccc4)CC3)c2)cc1	none (no result: MARV entry inh, LASV entry inh, Sm TGR block)
COc1cccc(CN2C(=O)c3ccccc3Sc3ccc(C(=O)NCCc4ccc(C)cc4)cc32)c1	MARV entry inh inconclusive (no result: HCV inhibitor, RE007 growth inh)
C=CCSc1nc2ccccc2n1C(=O)/C=C/c1cc(OC)c(OC)c(OC)c1	MARV entry inh 13µM, LASV entry inh 9.2µM, HCV inhibitor 6.3µM, FMDV antiviral 8.9µM
CC(=O)CSc1nc2ccc(Nc3nc(N4CCOCC4)nc(N4CCOCC4)n3)cc2s1	MARV entry inh inconclusive, HCV inhibitor 32µM
O=C(Cn1c(=O)n(Cc2ccc(F)cc2)c(=O)c2sc3ccccc3c21)Nc1ccc(F)cc1F	none (no result: HCV inhibitor, RE007 growth inh)
COc1ccccc1CN1C(=O)C(Cc2ccccc2)ON=C1c1ncccc1C (configuration not stated)	none (no result: MARV entry inh, LASV entry inh, Sm TGR block, HCV inhibitor)
OC(c1cc(C(F)(F)F)nc2c(C(F)(F)F)cccc12)C1CCCCN1 (configuration not stated)	HCV inhibitor inconclusive, FMDV antiviral inconclusive (no result: MARV entry inh, LASV entry inh)
CN1/C(=C\C=[N+](C)c2ccccc2)C(C)(C)c2ccccc21	MARV entry inh inconclusive, LASV entry inh 4.6µM, HCV inhibitor 11µM (no result: FMDV antiviral)
CCOC(=O)c1c(-c2ccc(C)cc2)csc1NC(=S)NC(=O)c1ccccc1	MARV entry inh 1.8µM, LASV entry inh 2.1µM, HCV inhibitor inconclusive, FMDV antiviral inconclusive
CCC(=O)N(CCC(c1ccc(C)cc1)c1ccco1)Cc1ccco1 (configuration not stated)	MARV entry inh inconclusive, LASV entry inh inconclusive, Sm TGR block 14.1µM, HCV inhibitor 11.2µM
COc1cc(OC)cc(C(=O)Nc2nc3ccccc3[nH]2)c1	LASV entry inh inconclusive
CSc1ccc(-c2ccc3c(c2)CC(CNC(=O)Cn2nc(C)nc2C)O3)cc1 (configuration not stated)	none (no result: MARV entry inh, LASV entry inh, Sm TGR block, HCV inhibitor, RE007 growth inh)
O=C1NC(=O)C(=Cc2coc3ccccc3c2=O)C(=O)N1	Sm TGR block 15.8µM, RE007 growth inh inconclusive (no result: MARV entry inh, LASV entry inh)
